Screening data deposited in PubChem by National Center for Advancing Translational Sciences (NCATS).
The list is not random: actives were taken first. Their share in the collection is about 7.5%.
KinaseGlo FLuc: counter-screen: inhibitors of Kinase-Glo firefly luciferase. AID 1379. Potency, µM (highest dose often 38.3 µM), for the others: at the top dose activity change, negative = inhibition, hits mostly inhibitors. Q27757. 200,000 tested, 0.28% active. Kinase-Glo luciferase, ATP luminescence, 8 min; note: % is set by controls: 0 for no effect and ±100 for the full control effect; nearly all actives have a fitted effect of over 60% in size
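Recombinant Kinase-Glo luciferase, 10 uM ATP (linear range), luciferin; imidazole pH 7.2 / KCl / MgCl2 / Tween / BSA buffer; 8 min RT; luminescence.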
SMN2 splice enh: enhancers of SMN2 splice variant expression; HEK293 SMN2-luciferase splicing reporter, luminescence, 30-36 h; Potency, µM (titrated, usually from 46.1 µM), inactives show at the highest dose activity change, positive = activation, hits mostly activators; 210,000 tested, 2.8% active; AID 1458; note: % of control where 0% means no effect; nearly all actives have a fitted effect of over 55% in size
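HEK293 cells carry an SMN2 minigene-luciferase reporter in which exon 7 inclusion puts luciferase in frame. Cells were seeded at 2000 cells/well, attached for 10-12 hours, then exposed to compounds for 30-36 hours at 37C before ONE-Glo luminescence.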
ELG1 genotoxic: induces genotoxicity in HEK293T cells with luciferase-tagged ELG1. HEK293T ELG1-luciferase reporter, luminescence, 16 h. Potency, µM (titrated, usually from 46 µM), for inactives: at the highest dose activity change, positive = activation, actives largely listed as activators. AID 504466. 330,000 tested, 1.3% active; note: % of control where 0% means no effect; nearly all actives have a fitted effect of over 60% in size
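Genotoxicity was scored as increased ELG1-luciferase reporter signal, measured by ONE-Glo luminescence (30 min, room temperature). Compound or vehicle exposure of the HEK293T reporter cells lasted 16 hr at 37°C.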
NPC1 prom act: activators of NPC1 promoter. Huh7 NPC1 promoter luciferase reporter, 24 h. Potency, µM (titrated, usually from 9.22 µM), for inactives: at the top dose activation, hits mostly activators. 320,000 tested, 2.4% active; note: % of control where 0% means no effect; nearly all actives have a fitted effect of over 60% in size
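Luciferase expression driven by the NPC1 promoter was measured in stably transfected Huh7 cells after a 24 h compound incubation, using a luciferase reagent and a luminescence read.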
Rab9 prom act: activators of Rab9 promoter. AID 485297. Huh7 Rab9 promoter-luciferase reporter, luminescence, 24 h. 320,000 tested, 2.8% active. Potency, µM (highest dose often 9.22 µM), without a hit: at the highest dose activation, negative = inhibition, usual class: activators; note: % of control where 0% means no effect; nearly all actives have a fitted effect of over 60% in size
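Huh7 reporter line, Rab9 promoter upstream of luciferase. Compound exposure 24 h at 37 °C in reduced-serum medium with 10% FBS. Read-out: luminescence.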
FLuc modulator: counter-screen for miR-21 project: firefly luciferase inhibitors or activators. purified FLuc, Km substrates, luminescence inhibition. Potency, µM (highest dose often 57.5 µM), for inactives: at the highest dose activity change, negative = inhibition, hits mostly inhibitors. 360,000 tested, 6.9% active. AID 588342;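 note: plate controls were vehicle for no effect and reference inhibitor for full effect; nearly all actives have a fitted effect of over 55% in size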
Target sequence (P08659 whole entry, looked up): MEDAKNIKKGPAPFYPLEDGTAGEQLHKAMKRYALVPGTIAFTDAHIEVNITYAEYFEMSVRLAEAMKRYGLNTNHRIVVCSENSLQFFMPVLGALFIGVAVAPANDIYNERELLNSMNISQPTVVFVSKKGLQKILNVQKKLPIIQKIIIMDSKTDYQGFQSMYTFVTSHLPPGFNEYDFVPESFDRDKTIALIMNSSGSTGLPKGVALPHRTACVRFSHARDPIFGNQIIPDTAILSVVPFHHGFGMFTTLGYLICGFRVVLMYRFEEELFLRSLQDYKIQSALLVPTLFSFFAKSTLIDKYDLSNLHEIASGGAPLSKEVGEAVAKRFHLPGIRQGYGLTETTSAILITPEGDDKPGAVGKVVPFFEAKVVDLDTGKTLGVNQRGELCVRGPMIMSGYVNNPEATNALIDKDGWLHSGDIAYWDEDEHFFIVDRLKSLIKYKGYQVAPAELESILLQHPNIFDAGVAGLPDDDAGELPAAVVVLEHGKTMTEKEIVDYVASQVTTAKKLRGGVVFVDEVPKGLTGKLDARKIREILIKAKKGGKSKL
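Purified P. pyralis luciferase (10nM final) with 10uM D-luciferin and 10uM ATP (Km levels) in 50mM Tris acetate pH 7.5, 10mM Mg acetate, 0.01% Tween-20, 0.05% BSA; qHTS 6-point titration, ~60 µM downward; luminescence read.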
* hit, by the source's call; ? = inconclusive; · = no result given; [ ] = dose if it differs, or a comment. Calls come from the whole dose curve; as a rule, active = well fitted curve in the direction sought with a large enough effect; inconclusive = small, poorly fitted or top-dose-only effect, or another doubt; inactive = no such curve, though single readings can be large; an effect the other way counts as inactive or inconclusive. Potency is the fitted concentration of half-maximal effect.

SMILES | KinaseGlo FLuc | SMN2 splice enh | ELG1 genotoxic | NPC1 prom act | Rab9 prom act | FLuc modulator
COc1ccc(C2NC(c3ccc(OC)cc3)C(c3ccccc3)C(=O)C2c2ccccc2)cc1 (stereo not given) | 1% | -13%[1.84 µM] | -4% | -1% | 2% | 1%
COc1ccc(/C(N)=N/OC(=O)Cc2cccs2)cc1 | 0% | ? | ? | ? | 3.2µM* | 12µM*
O=C(Cn1c(SCc2ccccc2F)nc2cccnc21)Nc1ccc(F)c(Cl)c1 | · | · | · | · | · | 27µM*
Cc1ccc(C(=O)NCC(=O)NCCCc2ccccc2)cc1 | · | · | 0% | 1% | 0% | -1%
Cc1ccnc(N(C(=O)Nc2ccccc2)C2=NCC(C)(C)S2)c1 | · | · | ? | 2.5µM* | ? | 19µM*
Cc1cc(C(=O)OCC(=O)NC(C)c2ccc(F)cc2)c(C)o1 (stereo not given) | · | · | 2% | -1% | -10% | ·
C[C@]12c3[nH]c4ccc(Cl)cc4c3CCN1C(=O)[C@@H](CC(=O)NCCC1=CCCCC1)C[C@@H]2C(=O)N1CCOCC1 | · | · | -2% | · | · | ·
COc1cc(C2NC(=S)NC3=C2CCc2ccccc23)cc(OC)c1OC (stereo not given) | 0% | 5% | 3% | -1% | -4% | -2%
Cc1ccc(-c2ccc(CCC(=O)O)o2)cc1 | 0% | ? | 11% | 4% | 19% | 11µM*
Cc1ccc(C)c(NS(=O)(=O)c2cc3c(cc2C)n(C)c(=O)c(=O)n3C)c1 | · | · | · | · | · | 4%
CCn1c(CNc2ccc(C(=O)O)cc2)nc2ccccc21 | -4% | -2% | · | · | · | -4%
Oc1c(C=Nc2ccccc2)sc(=S)n1Cc1ccccc1 | 0% | -5% | 3% | -5% | 1% | ?
O=C(Cn1nnc(-c2ccc3c(c2)OCO3)n1)Nc1ccccc1C(=O)O | · | · | ? | ? | 27% | 15µM*
Cc1cccc(C(=O)NCCc2csc(C)n2)c1 | 6% | 1.6µM* | 41% | -1% | 5% | 3%
Cc1c(C(=O)N(C)Cc2ccccc2)sc2nc(-c3ccc(F)cc3)cn12 | · | · | · | · | · | -18%
CN1C(=O)N(C)C2=NNC=NC2(O)C1=O (stereo not given) | -4% | -74% | · | · | · | ·
CCOc1ccc(NC(=O)c2ccccc2OCC(=O)c2ccc(C)cc2)cc1 | -3% | 14% | 18% | 2% | 5% | 5.4µM*
COc1ccc(-c2nc(NC3=NCCCCC3)sc2C)cc1 | 3% | -10% | -3% | 2% | -4% | ?
Cc1occc1C(=O)NNC1=CC(=O)CC(C)(C)C1 | 2% | 25% | 2% | -1% | -2% | 1%
Cc1c(Cl)cccc1NC(=O)CSc1ncccc1C(=O)Oc1ccccc1Cl | · | · | · | · | · | -11%
Cc1cc(N2CCOCC2)nc2ccc(Cl)cc12 | · | · | ? | ? | ? | 6µM*
Cc1cc(C)c(C#N)c(SCC(=O)Nc2ccc3c(c2)OCO3)n1 | 0% | 16µM* | 16µM* | ? | ? | -10%
Cc1ccc(N/C=C/C(=O)c2ccc(C)cc2)cc1 | -14% | · | ? | 1.4µM* | 1.6µM* | 0.76µM*
Cc1cc(=O)oc2cc(NC(=O)c3ccc(OC(F)F)cc3)ccc12 | · | · | 4.5µM* | ? | ? | -14%
CCOc1ccccc1CNC(=O)c1ccc(NC(=O)N2CC(C)Sc3ccccc32)cc1 (stereo not given) | · | -4% | · | · | · | -12%
SMILES | KinaseGlo FLuc | SMN2 splice enh | ELG1 genotoxic | NPC1 prom act | Rab9 prom act | FLuc modulator
CC1CCCC(NC(=O)c2ccc3c(c2)OCO3)C1C (stereo not given) | · | · | 18µM* | ? | 3.5µM* | 12µM*
COc1ccc(C(=O)Nc2ccc(Cl)c(Cl)c2)c(OC)n1 | -8% | 3.2µM* | ? | 3% | ? | 0.95µM*
COc1cc(SC)ccc1C(=O)Nc1ccc(Br)cn1 | · | · | ? | 0.32µM* | 0.28µM* | 0.076µM*
CCOC(=O)C(=O)N=Nc1c(O)n(C)c2ccccc12 | -2% | · | 3% | -6% | 2% | -8%
COc1ccc2c(c1)O/C(=C\c1sccc1C)C2=O | -16% | ? | 18µM* | ? | ? | 0.17µM*
Cc1ccc(S(=O)(=O)N2[C@@H](c3ccccc3F)C(C(=O)O)=CC[C@H]2c2cccc(Cl)c2)cc1 | · | · | -3% | -1% | -6% | -1%
COc1ccccc1CC(=O)Nc1ccc(S(=O)(=O)N(C)C2CCN(C)CC2)cc1 | · | · | 0% | -1% | 0% | 4%
CC1=C(c2ccc(C(C)C)cc2)S(=O)(=O)NC1=NCc1ccc(OC(C)C)cc1 | · | · | · | · | · | 2%
Cc1noc(C)c1C(=O)OC(C)C(=O)N(C)c1ccccc1 (stereo not given) | · | · | 0% | 0% | 1% | ·
COc1ccc2c(=O)cc(C(F)(F)C(F)(F)F)oc2c1 | · | · | 0% | 4% | 6% | -3%
Cc1ccc(-c2nnc(Nc3ccc4c(c3)OCO4)c3ccccc23)cc1S(=O)(=O)NC(C)C | -1% | 1% | -6% | 1% | -1% | 5.4µM*
Nc1nn(-c2ccccc2)c(N)c1N=Nc1ccc2c(c1)OCO2 | -6% | 6.3µM* | ? | ? | 0.63µM* | 1.7µM*
COCCn1c(C(F)(F)F)ccc(NC(=O)c2ccccc2)c1=O | · | · | 7.3µM* | 1.4µM* | 1.3µM* | 7.6µM*
COc1cc(Cl)cc(/C=C/c2ccc3ccccc3n2)c1OC(C)=O | -3% | 2.5µM* | ? | 2µM* | 2.5µM* | 6.7µM*
O=C(Cn1ncc(N2CCCC2)c(Cl)c1=O)c1ccc(Cl)cc1 | 4% | 13µM* | ? | 2.5µM* | 1.4µM* | 21µM*
O=C(COC(=O)COc1ccccc1F)NCCc1ccc(F)cc1 | · | · | 0% | 8% | -2% | ·
COc1ccc(-c2ccc(SCC(=O)N3CCCC3)nn2)cc1OC | -3% | 8% | -1% | 4% | -3% | ?
Cc1ccc(/C=C/C(=O)Nc2cccnc2)o1 | -2% | ? | 0% | 26% | ? | 24µM*
CCOC(=O)c1cnc2c(ccc3ccccc32)c1Nc1ccc(OC)c(OC)c1 | · | -1% | · | · | · | -1%
O=C(N/N=C/c1cccc2ccccc12)c1ccccc1Cl | · | · | 6% | -2% | 3% | 7.6µM*
COc1ccc(C(=O)CN2C(=O)c3ccccc3S2(=O)=O)cc1 | · | · | -9% | -32% | ? | 13µM*
Cc1ccc(-c2noc(-c3ccccc3F)n2)cc1 | -9% | 13µM* | 2.6µM* | ? | 2µM* | 0.85µM*
COc1cc(C(=O)CSc2nccn2C)cc(OC)c1OC | · | · | 11% | 0% | 8% | -1%
